# Experimental data published in ChEMBL document CHEMBL2218924, “A broad activity screen in support of a chemogenomic map for kinase signalling research and drug discovery” (Biochem J, 2013).
# Assays:
# [1] = target: Tyrosine-protein kinase SYK (Homo sapiens) (UniProt P43405); conditions: at 10 µM
# [2] = target: T1, Mitogen-activated protein kinase kinase kinase 7 (Homo sapiens) (UniProt O43318); conditions: at 1 µM
# T1 sequence (whole entry): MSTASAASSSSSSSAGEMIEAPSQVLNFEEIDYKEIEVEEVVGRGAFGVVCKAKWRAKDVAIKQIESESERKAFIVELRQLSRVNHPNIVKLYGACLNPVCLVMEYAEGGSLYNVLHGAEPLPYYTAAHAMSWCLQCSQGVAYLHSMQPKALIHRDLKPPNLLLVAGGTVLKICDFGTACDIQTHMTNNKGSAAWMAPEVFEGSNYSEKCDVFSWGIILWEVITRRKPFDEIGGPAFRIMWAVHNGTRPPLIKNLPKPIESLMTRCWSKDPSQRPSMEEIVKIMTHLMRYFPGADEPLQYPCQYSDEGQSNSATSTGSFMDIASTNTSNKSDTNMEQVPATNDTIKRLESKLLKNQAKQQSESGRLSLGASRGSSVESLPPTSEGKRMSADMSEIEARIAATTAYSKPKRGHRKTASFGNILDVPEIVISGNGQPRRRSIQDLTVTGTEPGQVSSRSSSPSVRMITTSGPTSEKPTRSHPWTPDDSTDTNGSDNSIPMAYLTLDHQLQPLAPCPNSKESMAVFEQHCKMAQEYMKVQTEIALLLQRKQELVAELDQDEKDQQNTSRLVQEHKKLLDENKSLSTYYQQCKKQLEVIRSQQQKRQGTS
# [3] = target: T1, Mitogen-activated protein kinase kinase kinase 7 (Homo sapiens); conditions: at 10 µM
# [4] = target: T2, Serine/threonine-protein kinase TAO1 (Homo sapiens) (UniProt Q7L7X3); conditions: at 1 µM
# T2 sequence (whole entry): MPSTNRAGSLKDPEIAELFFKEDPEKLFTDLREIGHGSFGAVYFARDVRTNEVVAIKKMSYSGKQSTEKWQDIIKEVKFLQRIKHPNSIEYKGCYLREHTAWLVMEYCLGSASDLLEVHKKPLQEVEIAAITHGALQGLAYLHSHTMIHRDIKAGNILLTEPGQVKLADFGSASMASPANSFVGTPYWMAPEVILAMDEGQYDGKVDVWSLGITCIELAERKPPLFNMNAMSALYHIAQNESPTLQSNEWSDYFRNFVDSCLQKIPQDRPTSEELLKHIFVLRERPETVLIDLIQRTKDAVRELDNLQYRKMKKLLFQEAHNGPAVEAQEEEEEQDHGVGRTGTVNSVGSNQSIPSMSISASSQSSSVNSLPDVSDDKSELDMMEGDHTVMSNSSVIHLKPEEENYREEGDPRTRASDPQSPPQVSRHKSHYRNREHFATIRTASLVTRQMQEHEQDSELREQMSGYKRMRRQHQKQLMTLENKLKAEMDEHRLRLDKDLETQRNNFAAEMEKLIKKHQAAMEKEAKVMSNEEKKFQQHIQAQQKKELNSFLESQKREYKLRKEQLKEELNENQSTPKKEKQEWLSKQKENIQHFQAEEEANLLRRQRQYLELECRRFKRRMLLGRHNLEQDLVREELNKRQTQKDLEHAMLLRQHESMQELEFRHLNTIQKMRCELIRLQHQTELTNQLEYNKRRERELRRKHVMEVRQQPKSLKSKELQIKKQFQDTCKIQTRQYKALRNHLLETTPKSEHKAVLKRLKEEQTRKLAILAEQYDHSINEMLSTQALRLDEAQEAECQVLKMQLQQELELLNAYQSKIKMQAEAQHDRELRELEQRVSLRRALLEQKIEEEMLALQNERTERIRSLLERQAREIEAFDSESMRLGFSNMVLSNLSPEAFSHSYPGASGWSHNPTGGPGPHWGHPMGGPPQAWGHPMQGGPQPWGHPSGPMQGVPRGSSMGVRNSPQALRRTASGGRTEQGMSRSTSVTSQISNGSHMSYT
# [5] = target: T2, Serine/threonine-protein kinase TAO1 (Homo sapiens); conditions: at 10 µM
# [6] = target: T3, Serine/threonine-protein kinase TAO2 (Homo sapiens) (UniProt Q9UL54); conditions: at 1 µM
# T3 sequence (whole entry): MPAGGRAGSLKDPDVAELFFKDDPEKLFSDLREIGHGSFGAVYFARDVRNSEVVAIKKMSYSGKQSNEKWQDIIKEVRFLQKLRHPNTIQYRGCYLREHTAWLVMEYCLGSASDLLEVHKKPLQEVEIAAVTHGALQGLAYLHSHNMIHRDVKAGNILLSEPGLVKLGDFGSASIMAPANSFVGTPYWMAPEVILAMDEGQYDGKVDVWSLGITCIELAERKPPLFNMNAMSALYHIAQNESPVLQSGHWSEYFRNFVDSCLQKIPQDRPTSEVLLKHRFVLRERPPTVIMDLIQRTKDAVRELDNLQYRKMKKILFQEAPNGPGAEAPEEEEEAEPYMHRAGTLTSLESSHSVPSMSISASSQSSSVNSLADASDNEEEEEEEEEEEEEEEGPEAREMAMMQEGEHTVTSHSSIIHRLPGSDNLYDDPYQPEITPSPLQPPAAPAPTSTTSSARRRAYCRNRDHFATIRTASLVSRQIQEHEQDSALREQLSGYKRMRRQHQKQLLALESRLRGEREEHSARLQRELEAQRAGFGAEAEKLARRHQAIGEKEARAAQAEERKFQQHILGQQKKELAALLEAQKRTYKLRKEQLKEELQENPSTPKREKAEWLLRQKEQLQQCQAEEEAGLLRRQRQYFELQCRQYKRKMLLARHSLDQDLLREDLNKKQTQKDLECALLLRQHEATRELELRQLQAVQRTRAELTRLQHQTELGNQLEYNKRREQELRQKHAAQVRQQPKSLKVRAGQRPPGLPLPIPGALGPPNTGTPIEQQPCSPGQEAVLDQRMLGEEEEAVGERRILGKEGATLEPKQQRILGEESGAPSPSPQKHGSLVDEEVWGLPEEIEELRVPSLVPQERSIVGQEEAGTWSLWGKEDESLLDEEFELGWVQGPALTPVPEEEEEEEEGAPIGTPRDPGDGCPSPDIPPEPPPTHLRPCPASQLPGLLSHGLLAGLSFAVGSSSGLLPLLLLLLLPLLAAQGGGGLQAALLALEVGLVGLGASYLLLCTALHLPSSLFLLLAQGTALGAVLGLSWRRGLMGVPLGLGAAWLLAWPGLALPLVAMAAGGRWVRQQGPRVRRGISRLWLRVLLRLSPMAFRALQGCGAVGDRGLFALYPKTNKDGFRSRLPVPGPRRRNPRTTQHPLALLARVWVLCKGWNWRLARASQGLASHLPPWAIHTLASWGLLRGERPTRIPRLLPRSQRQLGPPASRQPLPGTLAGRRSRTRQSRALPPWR
# [7] = target: T3, Serine/threonine-protein kinase TAO2 (Homo sapiens); conditions: at 10 µM
# [8] = target: T4, Serine/threonine-protein kinase TAO3 (Homo sapiens) (UniProt Q9H2K8); conditions: at 1 µM
# T4 sequence (whole entry): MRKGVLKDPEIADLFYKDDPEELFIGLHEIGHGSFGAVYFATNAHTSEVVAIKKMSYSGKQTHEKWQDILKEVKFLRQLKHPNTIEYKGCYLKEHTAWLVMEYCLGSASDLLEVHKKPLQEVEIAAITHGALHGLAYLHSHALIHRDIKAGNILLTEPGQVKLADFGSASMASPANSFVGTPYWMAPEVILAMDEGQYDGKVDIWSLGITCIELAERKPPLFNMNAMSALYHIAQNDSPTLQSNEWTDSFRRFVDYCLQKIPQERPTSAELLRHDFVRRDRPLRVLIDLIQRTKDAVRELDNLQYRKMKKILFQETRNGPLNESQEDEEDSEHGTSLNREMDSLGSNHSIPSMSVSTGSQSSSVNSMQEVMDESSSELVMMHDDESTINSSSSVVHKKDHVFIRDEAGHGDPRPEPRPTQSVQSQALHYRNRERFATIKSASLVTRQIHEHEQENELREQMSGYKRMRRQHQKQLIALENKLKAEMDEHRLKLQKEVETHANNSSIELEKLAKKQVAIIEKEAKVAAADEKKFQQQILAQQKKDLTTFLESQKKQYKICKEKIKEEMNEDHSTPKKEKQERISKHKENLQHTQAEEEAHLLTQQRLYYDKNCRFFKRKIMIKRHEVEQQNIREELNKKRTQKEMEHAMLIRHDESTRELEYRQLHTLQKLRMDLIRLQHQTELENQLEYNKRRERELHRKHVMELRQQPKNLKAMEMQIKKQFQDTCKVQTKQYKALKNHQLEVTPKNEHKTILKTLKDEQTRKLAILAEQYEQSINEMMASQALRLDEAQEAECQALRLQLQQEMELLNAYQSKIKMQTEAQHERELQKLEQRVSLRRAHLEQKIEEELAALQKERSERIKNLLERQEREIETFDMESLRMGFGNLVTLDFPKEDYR
# [9] = target: T4, Serine/threonine-protein kinase TAO3 (Homo sapiens); conditions: at 10 µM
smiles,measurement,setting,value
CCCC(=O)Oc1ccc2[nH]c(C(=O)c3cc4ccccc4[nH]3)cc2c1,residual activity,[1],101%
same,residual activity,[2],83%
same,residual activity,[3],87%
same,residual activity,[4],91%
same,residual activity,[5],81%
same,residual activity,[6],104%
same,residual activity,[7],83%
same,residual activity,[8],89%
same,residual activity,[9],86%
